Values joined by “and” are separate entries in the source; they are usually repeats but may differ in a detail not shown here. Equal values may be shown once. Hit rate of the full screen: of about 5,500 compounds, about 2,000 (36%) were called active. About 18% were inconclusive and are not listed. Rule as the data show it: active = normalized growth mostly below about 0.91 (no sharp cut-off); inconclusive = no clear call, values can overlap the other calls; inactive = mostly above about 0.92. Some of the results follow.
Test: chemical genetic growth profiling, strain panel (AID 1159580);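 also: tested at 20 µM; growth read once vehicle control cultures reached saturation at 30 °C; 1 = growth at the plate median or of vehicle wells; lower values mean less growth of the strain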
Details: growth OD

Measured: normalized growth

Cn1c(=O)c2[nH]c(C3CCCC3)nc2n(C)c1=O
inactive: S. cerevisiae deletion strains, locus YJR075W, strain HOC1, active compounds read low 1.01 and 1.04 | S. cerevisiae deletion strains, locus YKL009W, strain mrt4, active compounds read low 1 | S. cerevisiae deletion strains, locus YKL068W, active compounds read low 1.02 | S. cerevisiae deletion strains, locus YKL085W, strain MDH1 (second series), active compounds read low 1.05 | S. cerevisiae deletion strains, locus YKL085W, strain MDH1, active compounds read low 1.05 | S. cerevisiae deletion strains, locus YKL160W, strain elf1, active compounds read low 0.983 | S. cerevisiae deletion strains, locus YKL190W, strain CNB1, active compounds read low 1.02 | S. cerevisiae deletion strains, locus YKR001C, strain vps1, active compounds read low 1 | S. cerevisiae deletion strains, locus YKR026C, strain gcn3, active compounds read low 1 | S. cerevisiae deletion strains, locus YKR091W, strain srl3, active compounds read low 0.991 | S. cerevisiae deletion strains, locus YLL001W, strain dnm1, active compounds read low 0.97 | S. cerevisiae deletion strains, locus YLL026W, active compounds read low 0.989 | S. cerevisiae deletion strains, locus YLL041C, strain sdh2, active compounds read low 0.988 | S. cerevisiae deletion strains, locus YLR027C, strain aat2, active compounds read low 0.995 | S. cerevisiae deletion strains, locus YLR039C, strain RIC1, active compounds read low 0.966 | S. cerevisiae deletion strains, locus YLR058C, strain SHM2, active compounds read low 1.01 | S. cerevisiae deletion strains, locus YLR102C, strain apc9, active compounds read low 0.999 | S. cerevisiae deletion strains, locus YLR113W, strain HOG1, active compounds read low 1 | S. cerevisiae deletion strains, locus YLR221C, strain rsa3, active compounds read low 0.988 | S. cerevisiae deletion strains, locus YLR258W, strain gsy2, active compounds read low 0.972 | S. cerevisiae deletion strains, locus YLR262C, strain YPT6 (second series), active compounds read low 0.997 | S. cerevisiae deletion strains, locus YLR262C, strain YPT6, active compounds read low 1.04 | S. cerevisiae deletion strains, locus YLR268W, strain sec22, active compounds read low 0.988 | S. cerevisiae deletion strains, locus YLR320W, strain mms22, active compounds read low 0.989 | S. cerevisiae deletion strains, locus YLR330W, strain CHS5, active compounds read low 1.01 | S. cerevisiae deletion strains, locus YLR342W, strain FKS1 (second series), active compounds read low 1 | S. cerevisiae deletion strains, locus YLR342W, strain FKS1, active compounds read low 0.986 | S. cerevisiae deletion strains, locus YLR357W, strain rsc2, active compounds read low 0.954 | S. cerevisiae deletion strains, locus YLR370C, strain arc18, active compounds read low 0.997 | S. cerevisiae deletion strains, locus YLR371W, strain rom2, active compounds read low 0.997 | S. cerevisiae deletion strains, locus YLR384C, strain iki3, active compounds read low 0.986 | S. cerevisiae deletion strains, locus YLR418C, strain cdc73, active compounds read low 0.989 | S. cerevisiae deletion strains, locus YML016C, strain PPZ1, active compounds read low 1.02 | S. cerevisiae deletion strains, locus YML032C, strain rad52, active compounds read low 0.99 | S. cerevisiae deletion strains, locus YML120C, strain ndi1, active compounds read low 0.992 | S. cerevisiae deletion strains, locus YML124C, strain tub3, active compounds read low 0.998 | S. cerevisiae deletion strains, locus YMR058W, strain fet3, active compounds read low 1 | S. cerevisiae deletion strains, locus YMR078C, strain ctf18, active compounds read low 0.996 | S. cerevisiae deletion strains, locus YMR125W, strain sto1, active compounds read low 0.979 | S. cerevisiae deletion strains, locus YMR129W, active compounds read low 0.999 | S. cerevisiae deletion strains, locus YMR205C, strain PFK2, active compounds read low 0.988 | S. cerevisiae deletion strains, locus YMR223W, strain ubp8, active compounds read low 0.989 | S. cerevisiae deletion strains, locus YMR231W, strain pep5, active compounds read low 0.988 | S. cerevisiae deletion strains, locus YMR263W, strain SAP30, active compounds read low 1.02 and 0.995 | S. cerevisiae deletion strains, locus YMR307W, strain GAS1, active compounds read low 1.05 and 1.01 | S. cerevisiae deletion strains, locus YNL067W, strain RPL9B, active compounds read low 1.02 | S. cerevisiae deletion strains, locus YNL071W, strain lat1, active compounds read low 0.997 | S. cerevisiae deletion strains, locus YNL128W, strain TEP1, active compounds read low 1.01 and 0.993 | S. cerevisiae deletion strains, locus YNL153C, strain GIM3, active compounds read low 1.01 and 0.975 | S. cerevisiae deletion strains, locus YNL175C, strain NOP13, active compounds read low 0.977 | S. cerevisiae deletion strains, locus YNL183C, strain NPR1, active compounds read low 0.942 | S. cerevisiae deletion strains, locus YNL197C, strain WHI3, active compounds read low 0.935 | S. cerevisiae deletion strains, locus YNL209W, strain ssb2, active compounds read low 0.996 | S. cerevisiae deletion strains, locus YNL224C, strain SQS1, active compounds read low 0.989 | S. cerevisiae deletion strains, locus YNL233W, strain BNI4, active compounds read low 1.01 | S. cerevisiae deletion strains, locus YNL248C, strain rpa49, active compounds read low 0.968 | S. cerevisiae deletion strains, locus YNL250W, strain rad50, active compounds read low 1 | S. cerevisiae deletion strains, locus YNL271C, strain bni1, active compounds read low 0.989 | S. cerevisiae deletion strains, locus YNL298W, strain CLA4, active compounds read low 0.998 | S. cerevisiae deletion strains, locus YNL307C, strain MCK1, active compounds read low 0.996 | S. cerevisiae deletion strains, locus YNL322C, strain KRE1 (second series), active compounds read low 0.985 | S. cerevisiae deletion strains, locus YNL322C, strain KRE1, active compounds read low 1.01 | S. cerevisiae deletion strains, locus YNR049C, strain mso1, active compounds read low 0.994 | S. cerevisiae deletion strains, locus YNR052C, strain pop2, active compounds read low 1 | S. cerevisiae deletion strains, locus YOL006C, strain TOP1, active compounds read low 1.05 | S. cerevisiae deletion strains, locus YOL012C, strain htz1 0.701 | S. cerevisiae deletion strains, locus YOL147C, strain pex11, active compounds read low 0.986 | S. cerevisiae deletion strains, locus YOR001W, strain rrp6, active compounds read low 0.989 | S. cerevisiae deletion strains, locus YOR061W, strain CKA2, active compounds read low 1.01 | S. cerevisiae deletion strains, locus YOR069W, strain VPS5, active compounds read low 1.01 | S. cerevisiae deletion strains, locus YOR070C, strain gyp1, active compounds read low 0.998 | S. cerevisiae deletion strains, locus YOR080W, strain dia2, active compounds read low 0.985 | S. cerevisiae deletion strains, locus YOR083W, strain WHI5 (second series), active compounds read low 0.977 | S. cerevisiae deletion strains, locus YOR083W, strain WHI5, active compounds read low 0.99 | S. cerevisiae deletion strains, locus YOR106W, strain vam3, active compounds read low 0.991 | S. cerevisiae deletion strains, locus YOR136W, strain idh2, active compounds read low 0.988 | S. cerevisiae deletion strains, locus YOR144C, strain elg1, active compounds read low 0.998 | S. cerevisiae deletion strains, locus YOR184W, strain ser1, active compounds read low 0.981 | S. cerevisiae deletion strains, locus YOR231W, strain MKK1, active compounds read low 0.981 | S. cerevisiae deletion strains, locus YOR265W, strain rbl2, active compounds read low 1 | S. cerevisiae deletion strains, locus YOR270C, strain vph1, active compounds read low 1.02 | S. cerevisiae deletion strains, locus YOR290C, strain snf2, active compounds read low 0.925 | S. cerevisiae deletion strains, locus YOR316C, strain cot1, active compounds read low 0.999 | S. cerevisiae deletion strains, locus YPL051W, strain arl3, active compounds read low 0.992 | S. cerevisiae deletion strains, locus YPL055C, strain LGE1, active compounds read low 1.02 | S. cerevisiae deletion strains, locus YPL078C, strain atp4, active compounds read low 0.997 | S. cerevisiae deletion strains, locus YPL106C, strain sse1, active compounds read low 0.985 | S. cerevisiae deletion strains, locus YPL240C, strain hsp82, active compounds read low 0.983 | S. cerevisiae deletion strains, locus YPL241C, strain CIN2, active compounds read low 1.04 and 1.01 | S. cerevisiae deletion strains, locus YPL256C, strain CLN2, active compounds read low 0.953 | S. cerevisiae deletion strains, locus YPR119W, strain clb2, active compounds read low 0.997 | S. cerevisiae deletion strains, locus YPR141C, strain kar3, active compounds read low 0.997 | S. cerevisiae deletion strains, locus YPR163C, strain tif3, active compounds read low 0.998 | S. cerevisiae deletion strains, locus YPR167C, strain met16, active compounds read low 0.997 | S. cerevisiae deletion strains, strain wtn01, active compounds read low 1.01 | S. cerevisiae strains, strain wild type, active compounds read low 1.01

— PubChem BioAssay AID1159580 (chemical genetic matrix, 2015)
